From publication PMC4336329 (PLoS ONE, 2015)
Screen size: about 310,000 compounds; about 14,000 (4.5%) showed an effect of 50% or more. The effect is printed as a negative number. This excerpt belongs to a sample that is enriched for strong results.

Each compound was assayed against human ether-à-go-go-related gene (hERG) potassium channel (human, UniProt Q12809) (assay: primary screen, population patch clamp on CHO cells stably expressing hERG; higher = less effect of the substance).
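Note: peak tail current of the secondary pulse compared with the same well before compound.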

Chain of human ether-à-go-go-related gene (hERG) potassium channel (Q12809 whole entry, looked up): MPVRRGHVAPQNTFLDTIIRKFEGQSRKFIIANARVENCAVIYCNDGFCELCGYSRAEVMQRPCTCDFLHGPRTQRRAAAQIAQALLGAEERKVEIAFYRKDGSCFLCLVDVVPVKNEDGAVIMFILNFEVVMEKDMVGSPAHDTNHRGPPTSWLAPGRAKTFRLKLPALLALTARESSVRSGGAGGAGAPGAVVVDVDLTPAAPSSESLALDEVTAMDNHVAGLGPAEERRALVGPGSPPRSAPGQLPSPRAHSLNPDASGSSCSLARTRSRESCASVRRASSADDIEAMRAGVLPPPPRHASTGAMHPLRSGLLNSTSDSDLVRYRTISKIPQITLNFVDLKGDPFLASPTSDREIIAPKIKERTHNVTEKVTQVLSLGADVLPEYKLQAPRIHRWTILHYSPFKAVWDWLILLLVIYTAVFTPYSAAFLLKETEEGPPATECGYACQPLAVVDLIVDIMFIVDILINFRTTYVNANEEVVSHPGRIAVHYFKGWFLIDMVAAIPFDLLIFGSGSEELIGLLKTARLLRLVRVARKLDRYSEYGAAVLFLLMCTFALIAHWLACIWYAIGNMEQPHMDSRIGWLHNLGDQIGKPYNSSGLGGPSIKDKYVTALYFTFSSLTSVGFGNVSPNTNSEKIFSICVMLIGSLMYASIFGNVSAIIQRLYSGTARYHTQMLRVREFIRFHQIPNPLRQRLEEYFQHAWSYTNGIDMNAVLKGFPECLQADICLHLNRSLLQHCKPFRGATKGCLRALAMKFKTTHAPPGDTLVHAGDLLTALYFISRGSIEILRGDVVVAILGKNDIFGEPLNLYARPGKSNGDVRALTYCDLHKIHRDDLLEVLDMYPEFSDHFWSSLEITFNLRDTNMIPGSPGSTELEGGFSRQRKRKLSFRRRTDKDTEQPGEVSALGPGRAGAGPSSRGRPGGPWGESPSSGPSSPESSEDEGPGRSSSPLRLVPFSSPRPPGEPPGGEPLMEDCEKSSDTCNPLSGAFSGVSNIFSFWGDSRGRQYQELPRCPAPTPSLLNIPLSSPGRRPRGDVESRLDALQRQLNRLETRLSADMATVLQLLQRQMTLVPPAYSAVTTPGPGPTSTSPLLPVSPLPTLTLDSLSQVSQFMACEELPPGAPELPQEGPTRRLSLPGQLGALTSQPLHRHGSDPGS

In order of falling “hERG current change (%, negative = inhibition) at 10uM” value:
1. CCOC(=O)Cc1nn(C(C)C)c(=O)c2ccccc12  26.6%
2. COCCCN1CN=C(NS(=O)(=O)c2ccc(C)cc2)NC1  13.3%
3. Cc1cccc(NC(=O)CCn2nc(C)cc2C)c1  9.02%
4. Cc1nc2ccc(-c3nc4ccccc4[nH]3)cc2[nH]1  7.78%
5. Cc1ccc(S(=O)(=O)NCCC(=O)NC2CCCCC2C)cc1 (stereo not shown)  3.4%
6. COc1ccc(NC(=O)C23CC4CC(C2)CC(n2cnc(Br)n2)(C4)C3)cc1Cl  3.08%
7. Cn1c(=O)c([N+](=O)[O-])c(NCC(O)c2ccccc2)c2ccccc21 (stereo not shown)  -2.03%
8. COc1ccc(NC(=O)C23CC4CC(C2)CC(n2cnc(Br)n2)(C4)C3)cc1OC  -2.41%
9. CCNC(=S)N1CCCC(c2nc3ccc(C)cc3[nH]2)C1 (stereo not shown)  -2.45%
10. C/C(=N\Nc1ccccc1Cl)c1ccc(-n2ccnc2)cc1  -7.1%
11. COc1ccc(NC(=O)C23CC4CC(C2)CC(n2cnc(Br)n2)(C4)C3)c(C)c1  -9.06%
12. CC(=O)c1cccc(NC(=O)COc2ccc(S(=O)(=O)N3CCOCC3)cc2)c1  -10.1%
13. COc1ccc(NC(=O)C23CC4CC(C2)CC(n2cnc(Br)n2)(C4)C3)c(OC)c1  -23.4%
14. COC(=O)c1ccc(NC(=O)C23CC4CC(C2)CC(n2cnc(Cl)n2)(C4)C3)cc1  -27.3%
15. CN(C)C(=O)/C(=C/c1cn(-c2ccccc2)nc1-c1cccc([N+](=O)[O-])c1)NC(=O)c1ccccc1  -29.1%
16. COC(=O)c1ccccc1NC(=O)C12CC3CC(C1)CC(n1cnc(Cl)n1)(C3)C2  -38.5%
17. COc1ccc(OC)c(NC(=O)C23CC4CC(C2)CC(n2cnc(Br)n2)(C4)C3)c1  -41.2%
18. O=C(Nc1cccc2ccccc12)C12CC3CC(C1)CC(n1cnc([N+](=O)[O-])n1)(C3)C2  -44.5%
19. Cc1ccc(F)cc1NC(=O)C12CC3CC(C1)CC(n1cnc([N+](=O)[O-])n1)(C3)C2  -52.8%
20. O=C(Nc1ccccc1)C12CC3CC(C1)CC(n1cnc([N+](=O)[O-])n1)(C3)C2  -59.6%
21. CC(=O)Nc1ccc(NC(=O)C23CC4CC(C2)CC(n2cnc(Br)n2)(C4)C3)cc1  -63.4%
22. COc1cc(NC(=O)C23CC4CC(C2)CC(n2cnc([N+](=O)[O-])n2)(C4)C3)cc(OC)c1  -66.7%
